Data from PubChem BioAssay (Tox21).
Records with an inconclusive call do not appear. Activity calls are given as the source filed them. Unless noted, calls come from the whole dose curve; as a rule, active = well fitted curve in the direction sought with a large enough effect in the repeat runs; inconclusive = weak or mixed curves; inactive = no such curve, though single readings can be large; an effect the other way counts as inactive or inconclusive.

Assays:
[1] = qHTS assay to identify small molecule antagonists of the glucocorticoid receptor (GR) signaling pathway - cell viability counter screen (AID 720693); note: nearly all actives have a fitted effect of over 55% in size; note: potency is the fitted concentration of half-maximal effect
[2] = qHTS assay for identifying genotoxic compounds that show differential cytotoxicity against isogenic chicken DT40 cell lines with known DNA damage response pathways - wild type cell line (AID 743012); note: nearly all actives have a fitted effect of over 60% in size; note: potency is the fitted concentration of half-maximal effect
How it was run: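 First, wild type DT40 cells were plated at 300 per well and equilibrated about 0.5 h at 37 C/5% CO2. Next, compounds in DMSO were added and exposure lasted 40 h. Finally, CellTiter-Glo was added for 30 min at room temperature and luminescence recorded.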

[3] = qHTS assay for identifying genotoxic compounds that show differential cytotoxicity against isogenic chicken DT40 cell lines with known DNA damage response pathways - Rad54/Ku70 mutant cell line (AID 743015); note: nearly all actives have a fitted effect of over 60% in size; note: potency is the fitted concentration of half-maximal effect
[4] = qHTS assay to identify small molecule antagonists of the androgen receptor (AR) signaling pathway using the MDA cell line - cell viability counter screen (AID 743041; note: nearly all actives have a fitted effect of over 45% in size; note: potency is the fitted concentration of half-maximal effect)
How it was run: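 Viability counter screen run alongside the AR antagonist reporter: cells seeded 5 h before compound, R1881 added, 16 h incubation at 37C without CO2, fluorescent CellTiter-Fluor signal quantified.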

[5] = qHTS assay to identify small molecule antagonists of the thyroid receptor (TR) signaling pathway - cell viability counter screen (AID 743064); note: nearly all actives have a fitted effect of over 50% in size; note: potency is the fitted concentration of half-maximal effect
How it was run: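 Plate GH3.TRE-Luc cells; incubate 4 h at 37 °C; add compound, then T3 to 1 nM final; incubate 23.5 h; add CellTiter-Fluor; incubate 30 min at 37 °C, 5% CO2; read fluorescence.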

[6] = qHTS assay to identify small molecule antagonists of the thyroid receptor (TR) signaling pathway (AID 743065); note: nearly all actives have a fitted effect of over 55% in size; note: potency is the fitted concentration of half-maximal effect
How it was run: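 GH3.TRE-Luc rat pituitary cells carrying two TR response elements driving luciferase were plated for 4 h, given compound plus 1 nM T3 (final), and incubated 23.5 h at 37 C. ONE-Glo luminescence measured reporter inhibition; CellTiter-Fluor fluorescence tracked cytotoxicity.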

[7] = system: thyroid hormone receptor (rat, GH3 cells); test: qHTS assay to identify small molecule agonists of the thyroid receptor (TR) signaling pathway (AID 743066; calls by dose curve)
[8] = biological target: Estrogen receptor (Homo sapiens) (UniProt P03372); test: qHTS assay to identify small molecule antagonists of the estrogen receptor alpha (ER-alpha) signaling pathway (AID 743069; active = well fitted curve in the direction sought with a large enough effect in the signal ratio in the repeat runs, not every such curve was filed as active; the % refers to the signal ratio)
Estrogen receptor (Homo sapiens), sequence (P03372 whole entry, looked up): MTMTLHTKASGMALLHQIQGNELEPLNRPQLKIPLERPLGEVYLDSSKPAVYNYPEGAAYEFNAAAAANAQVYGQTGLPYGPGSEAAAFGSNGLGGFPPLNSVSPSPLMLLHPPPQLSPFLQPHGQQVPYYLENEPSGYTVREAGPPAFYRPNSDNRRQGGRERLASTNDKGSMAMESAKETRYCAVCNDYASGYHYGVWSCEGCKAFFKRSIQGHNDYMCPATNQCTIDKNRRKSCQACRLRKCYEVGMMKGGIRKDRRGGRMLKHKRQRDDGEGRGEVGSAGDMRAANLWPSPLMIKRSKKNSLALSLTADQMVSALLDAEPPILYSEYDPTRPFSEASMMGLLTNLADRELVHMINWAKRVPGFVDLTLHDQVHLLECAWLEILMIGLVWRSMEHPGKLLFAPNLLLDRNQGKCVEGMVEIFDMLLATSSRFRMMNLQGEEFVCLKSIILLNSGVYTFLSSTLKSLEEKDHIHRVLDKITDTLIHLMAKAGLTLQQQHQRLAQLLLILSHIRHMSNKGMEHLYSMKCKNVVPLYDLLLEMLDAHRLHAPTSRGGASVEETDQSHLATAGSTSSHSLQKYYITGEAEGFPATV
How it was run: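 Estradiol-stimulated ER-alpha-UAS-bla HEK293 cells, 18 hr compound exposure at 37C. LiveBLAzer B/G substrate, 2 hr RT, fluorescence read.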

[9] = qHTS assay to identify small molecule antagonists of the estrogen receptor alpha (ER-alpha) signaling pathway - cell viability counter screen (AID 743074; calls by dose curve;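 note: HEK293 cells carrying ER-alpha-UAS-bla reporter stimulated with 17beta-estradiol; nearly all actives have a fitted effect of over 45% in size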; note: potency is the fitted concentration of half-maximal effect)
[10] = biological target: Estrogen receptor (Homo sapiens) (UniProt P03372); test: qHTS assay to identify small molecule agonists of the estrogen receptor alpha (ER-alpha) signaling pathway (AID 743075; calls by dose curve;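 note: HEK293 GripTite cells with ER-alpha and UAS-driven beta-lactamase reporter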)
[11] = biological target: Estrogen receptor (Homo sapiens) (UniProt P03372); test: qHTS assay to identify small molecule agonists of the estrogen receptor alpha (ER-alpha) signaling pathway using the BG1 cell line (AID 743079); settings: BG1Luc4E2 cells, ERE-luciferase agonist, 22 h; activation: at 70.3 µM (top of the series); note: nearly all actives have a fitted effect of over 20% in size; note: potency is the fitted concentration of half-maximal effect
[12] = qHTS assay to identify small molecule antagonists of the estrogen receptor alpha (ER-alpha) signaling pathway using the BG1 cell line (AID 743080; calls by dose curve;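 note: BG1 cells stimulated with 17beta-estradiol alongside compound; nearly all actives have a fitted effect of over 25% in size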; note: potency is the fitted concentration of half-maximal effect)
How it was run: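 Endogenous full-length ER-alpha in BG1-Luc-4E2 cells drives a stably integrated 4×ERE luciferase gene; compounds were tested against 17beta-estradiol over 21.5 h, with luminescence and multiplexed viability fluorescence recorded.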

[13] = qHTS assay to identify small molecule antagonists of the estrogen receptor alpha (ER-alpha) signaling pathway using the BG1 cell line - cell viability counter screen (AID 743081);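 note: compound given together with 17beta-estradiol as the ER stimulus; nearly all actives have a fitted effect of over 45% in size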; note: potency is the fitted concentration of half-maximal effect
[14] = biological target: Aromatase (Homo sapiens) (UniProt P11511); test: qHTS assay to identify aromatase inhibitors (AID 743083); note: nearly all actives have a fitted effect of over 55% in size; note: potency is the fitted concentration of half-maximal effect
Aromatase (Homo sapiens), sequence (P11511 whole entry, looked up): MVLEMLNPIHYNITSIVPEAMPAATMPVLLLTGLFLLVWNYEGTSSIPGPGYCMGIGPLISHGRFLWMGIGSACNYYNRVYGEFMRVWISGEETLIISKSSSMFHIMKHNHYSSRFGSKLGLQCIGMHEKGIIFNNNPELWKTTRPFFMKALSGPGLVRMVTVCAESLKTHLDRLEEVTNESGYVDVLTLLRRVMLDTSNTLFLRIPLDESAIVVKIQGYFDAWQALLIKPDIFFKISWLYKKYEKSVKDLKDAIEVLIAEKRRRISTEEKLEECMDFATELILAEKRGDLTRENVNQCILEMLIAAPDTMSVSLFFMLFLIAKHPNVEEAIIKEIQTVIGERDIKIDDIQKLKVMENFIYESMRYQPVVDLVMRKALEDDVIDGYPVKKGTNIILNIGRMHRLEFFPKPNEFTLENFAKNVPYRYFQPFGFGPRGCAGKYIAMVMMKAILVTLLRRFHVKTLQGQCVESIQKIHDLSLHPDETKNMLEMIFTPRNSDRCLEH

[15] = biological target: Androgen receptor (Homo sapiens) (UniProt P10275); test: qHTS assay to identify small molecule antagonists of the androgen receptor (AR) signaling pathway (AID 743035; active = well fitted inhibition curve with a large enough effect in the signal ratio in the repeat runs, not every such curve was filed as active; the % refers to the signal ratio)
Androgen receptor (Homo sapiens), sequence (P10275 whole entry, looked up): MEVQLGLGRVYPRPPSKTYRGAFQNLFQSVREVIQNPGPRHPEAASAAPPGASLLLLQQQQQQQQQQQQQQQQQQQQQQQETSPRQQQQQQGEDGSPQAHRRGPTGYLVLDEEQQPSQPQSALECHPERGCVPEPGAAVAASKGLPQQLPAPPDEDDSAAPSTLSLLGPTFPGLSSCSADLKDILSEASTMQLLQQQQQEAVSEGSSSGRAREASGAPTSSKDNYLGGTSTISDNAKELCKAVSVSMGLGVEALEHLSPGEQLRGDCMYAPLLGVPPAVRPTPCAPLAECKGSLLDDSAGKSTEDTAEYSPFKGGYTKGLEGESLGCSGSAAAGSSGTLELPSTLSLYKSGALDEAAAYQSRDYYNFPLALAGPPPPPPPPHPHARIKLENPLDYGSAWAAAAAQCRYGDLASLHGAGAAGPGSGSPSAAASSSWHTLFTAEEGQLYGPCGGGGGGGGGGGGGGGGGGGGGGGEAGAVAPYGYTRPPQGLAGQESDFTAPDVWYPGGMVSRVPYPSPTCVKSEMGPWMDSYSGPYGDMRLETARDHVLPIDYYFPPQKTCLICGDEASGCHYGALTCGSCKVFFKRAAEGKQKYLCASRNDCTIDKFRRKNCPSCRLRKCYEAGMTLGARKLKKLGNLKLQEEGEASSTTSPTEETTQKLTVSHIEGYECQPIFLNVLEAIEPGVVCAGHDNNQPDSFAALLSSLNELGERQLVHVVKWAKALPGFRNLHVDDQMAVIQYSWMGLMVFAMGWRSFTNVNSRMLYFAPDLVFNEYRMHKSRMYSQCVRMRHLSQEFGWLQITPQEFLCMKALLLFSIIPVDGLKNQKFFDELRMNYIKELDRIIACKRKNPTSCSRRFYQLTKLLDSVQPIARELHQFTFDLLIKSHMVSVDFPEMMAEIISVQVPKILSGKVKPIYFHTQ
How it was run: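 Beta-lactamase FRET read (2 h RT incubation with LiveBLAzer B/G) following 16 h of compound plus R1881 treatment of AR-UAS-bla HEK293 cells, which had been pre-incubated 4 h at 37C.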

[16] = biological target: Androgen receptor (Homo sapiens) (UniProt P10275); test: qHTS assay to identify small molecule agonists of the androgen receptor (AR) signaling pathway using the MDA cell line (AID 743040; note: nearly all actives have a fitted effect of over 20% in size)
How it was run: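 Luminescence from ONE-Glo, read after 30 min at room temperature, reflects MMTV-driven luciferase in MDA-kb2 cells (AR- and GR-responsive). Treatment lasted 16 h at 37C, 0% CO2.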

[17] = biological target: Androgen receptor (Homo sapiens) (UniProt P10275); test: qHTS assay to identify small molecule antagonists of the androgen receptor (AR) signaling pathway using the MDA cell line (AID 743042; note: nearly all actives have a fitted effect of over 55% in size; note: potency is the fitted concentration of half-maximal effect)
How it was run: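 MDA-kb2 cells (human breast carcinoma, stably carrying an MMTV-luciferase reporter responsive to AR and GR) were plated at 3,000 cells/well and preincubated 5 hr at 37C, then given compound plus R1881 agonist for 16 h. ONE-Glo luminescence was read.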

[18] = qHTS assay to identify small molecule antagonists of the androgen receptor (AR) signaling pathway - cell viability counter screen (AID 743033; note: nearly all actives have a fitted effect of over 45% in size; note: potency is the fitted concentration of half-maximal effect)
[19] = qHTS assay for identifying genotoxic compounds that show differential cytotoxicity against isogenic chicken DT40 cell lines with known DNA damage response pathways - Rev3 mutant cell line (AID 743014); note: nearly all actives have a fitted effect of over 55% in size; note: potency is the fitted concentration of half-maximal effect
[20] = biological target: Androgen receptor (Homo sapiens) (UniProt P10275); test: qHTS assay to identify small molecule agonists of the androgen receptor (AR) signaling pathway (AID 743036; active = well fitted activation curve with a large enough effect in the signal ratio in the repeat runs, with a control signal flat, not every such curve was filed as active; the % refers to the signal ratio)
How it was run: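 Reporter line: GeneBLAzer AR-UAS-bla-GripTite (HEK293). Steps: plate cells, 4 h rest, add compounds, 16 h at 37C, add LiveBLAzer B/G substrate, 2 h at RT, read fluorescence.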

Measured: Potency

COc1ccc(C2(C#N)CCC(C(=O)O)CC2)cc1OC1CCCC1 (configuration not stated)
inactive: [1] | [2] | [3] | [4] | [5] | [6] | [7] | [8] | [9] | [10] | [12] | [13] | [14]
active: [11] 29.8 µM

CC[C@H](C)[C@H]1O[C@]2(CC[C@@H]1C)C[C@@H]1C[C@@H](C/C=C(\C)[C@@H](O[C@H]3C[C@H](OC)[C@@H](O[C@H]4C[C@H](OC)[C@@H](O)[C@H](C)O4)[C@H](C)O3)[C@@H](C)/C=C/C=C3\CO[C@@H]4[C@H](O)C(C)=C[C@@H](C(=O)O1)[C@]34O)O2
inactive: [15] | [16] | [4] | [17] | [14]
active: [1] 6.01 µM | [2] 3.76 µM | [3] 7.5 µM | [9] 19 µM

COC(=O)[C@H]1[C@H]2C[C@@H]3c4[nH]c5cc(OC)ccc5c4CCN3C[C@H]2C[C@H](OC)[C@@H]1OC
inactive: [1] | [2] | [3] | [6] | [7] | [8] | [9] | [10] | [11] | [12] | [13] | [14]

O=C(Nc1ccc(/C=C/c2ccc(NC(=O)c3cc(S(=O)(=O)O)c4cccnc4c3O)cc2S(=O)(=O)O)c(S(=O)(=O)O)c1)c1cc(S(=O)(=O)O)c2cccnc2c1O
inactive: [1] | [2] | [18] | [4] | [7] | [8] | [9] | [10] | [11] | [12] | [13] | [14]

O=C(OC[C@H]1O[C@](O)(COC(=O)c2cccnc2)[C@@H](OC(=O)c2cccnc2)[C@@H]1OC(=O)c1cccnc1)c1cccnc1
inactive: [1] | [19] | [3] | [18] | [15] | [20] | [16] | [4] | [17] | [6] | [7] | [8] | [9] | [10] | [11] | [12] | [13] | [14]

CCOC(=O)[C@H](CCc1ccccc1)N[C@H]1CCCN2CCC[C@@H](C(=O)O)N2C1=O
inactive: [1] | [19] | [3] | [18] | [4] | [5] | [6] | [7] | [9] | [13] | [14]

CC(=O)N(CC(C)C(=O)O)c1c(I)cc(I)c(N)c1I (configuration not stated)
inactive: [1] | [19] | [3] | [18] | [4] | [5] | [6] | [7] | [8] | [9] | [10] | [11] | [12] | [13] | [14]

C/C1=C2N=C(/C=C3N=C(/C(C)=C4\[N-][C@@](C)([C@@H]5N=C1[C@](C)(CCC(=O)NCC(C)OP(=O)(O)O[C@H]1[C@@H](O)[C@@H](n6cnc7cc(C)c(C)cc76)O[C@@H]1CO)[C@H]5CC(N)=O)[C@@](C)(CC(N)=O)[C@@H]4CCC(N)=O)[C@@](C)(CC(N)=O)[C@@H]\3CCC(N)=O)C(C)(C)[C@@H]/2CCC(N)=O.CC(=O)O.[Co] (some centres not stated)
inactive: [1] | [2] | [18] | [7] | [9]
active: [6] 11.9 µM | [13] 33.5 µM | [14] 26.6 µM

CC1(C)[C@@H]2CC[C@@]1(C)[C@H](OC(=O)CSC#N)C2
inactive: [1] | [19] | [3] | [18] | [4] | [5] | [6] | [7] | [8] | [9] | [10] | [11] | [12] | [13] | [14]

CC(NNC(=O)c1ccccc1)c1ccccc1 (configuration not stated)
inactive: [1] | [19] | [3] | [18] | [20] | [16] | [4] | [17] | [9] | [13] | [14]

O=C(OCCO)c1ccccc1O
inactive: [1] | [19] | [3] | [18] | [4] | [5] | [6] | [7] | [8] | [9] | [10] | [11] | [12] | [13] | [14]

O=S(=O)(O)c1cc(O)c2c(N=Nc3ccc(Nc4ccccc4)c4c(S(=O)(=O)O)cccc34)cc(S(=O)(=O)O)cc2c1
inactive: [1] | [18] | [15] | [20] | [16] | [7] | [9] | [10]
active: [19] 11.9 µM | [3] 13.3 µM | [17] 16.8 µM | [5] 26.6 µM | [6] 23.7 µM | [13] 15 µM | [14] 23.7 µM

COc1ccc2c(=O)c(C)c(-c3ccccc3)oc2c1CN(C)C
active: [3] 18.8 µM
inactive: [1] | [19] | [18] | [15] | [20] | [16] | [17] | [9] | [13]

CC(=O)O[C@H]1C[C@@H]2CC[C@@H]3[C@H](CC[C@@]4(C)[C@H]3C[C@H](N3CC[N+](C)(C)CC3)[C@@H]4OC(C)=O)[C@@]2(C)C[C@@H]1N1CC[N+](C)(C)CC1
inactive: [1] | [19] | [3] | [18] | [4] | [5] | [6] | [7] | [8] | [9] | [10] | [11] | [12] | [13] | [14]

CCN(CC)c1ccc(C(=C2C=CC(=[N+](CC)CC)C=C2)c2ccccc2)cc1
inactive: [16]
active: [1] 1.51 µM | [19] 0.106 µM | [3] 0.106 µM | [18] 2.39 µM | [4] 2.66 µM | [17] 0.473 µM | [5] 0.335 µM | [6] 0.335 µM | [9] 4.77 µM | [12] 5.96 µM | [14] 3.35 µM
